The source of these data is PubChem BioAssay (EPA / NIEHS).

Results filed as inconclusive are left out. Activity calls are given as the source filed them. Rule for the calls, unless noted: active = hit-call score of the fitted dose curve at least 0.9, where 1 is the maximum; inactive = score below 0.9.

Read-out in test [1]: Human Leukocyte Antigen - DR isotype (HLADR), HLA-DRA (gene 3122)
As to the kind of experiment: BSK_3C_HLADR: BioMAP Diversity Plus: 3C Assay for Human Leukocyte Antigen - DR isotype (HLADR) Biomarker Activity (AID 2283019).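 For outcome: ELISA of cell-surface HLA-DR on HUVEC 24 h after dosing.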 The conditions noted are these: primary human endothelial cells (HUVEC); actives raise or lower the signal. An outline of the steps: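 Compound added to primary HUVEC cultures, 24 h incubation, then HLA-DR determined by ELISA; endpoint derived by bidirectional fitting relative to DMSO negative control.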

Read-out in test [2]: Interleukin-8 (IL8), CXCL8 (gene 3576)
As to the kind of experiment: BSK_3C_IL8: BioMAP Diversity Plus: 3C Assay for Interleukin-8 (IL8) Biomarker Activity (AID 2283020). The conditions noted are these: primary human endothelial cells (HUVEC); actives raise or lower the signal. An outline of the steps:
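HUVEC, 3C stimulation; 24 h compound exposure; IL-8 read by ELISA; gain or loss of signal fitted relative to DMSO control.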

Read-out in test [3]: Monokine induced gamma interferon (MIG), CXCL9 (gene 4283)
Kind of test: BSK_3C_MIG: BioMAP Diversity Plus: 3C Assay for Monokine induced gamma interferon (MIG) Biomarker Activity (AID 2283021).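 For AC50: MIG protein level measured by immunoassay in the treated endothelial cultures.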 The settings on record: primary human endothelial cells (HUVEC); actives raise or lower the signal. An outline of the steps:
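HUVEC, 3C system; 24 h chemical exposure; MIG by ELISA; bidirectional fit vs DMSO baseline.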

Test [4] addresses human Vitamin D Receptor (VDR), VDR (gene 7421) (UniProt P11473). Kind of test: ATG_VDR_TRANS: Attagene TRANS-FACTORIAL HepG2 Assay for human Vitamin D Receptor (VDR) (AID 2283022; active = hit-call score of the fitted dose curve at least 0.9, where 1 is the maximum). A digest of the protocol:
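Multiplexed TRANS reporter in HepG2; 24 h treatment; reporter mRNA by RT-PCR plus capillary electrophoresis; upregulation scored relative to DMSO.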

Test [5] is described as follows: BSK_3C_SRB: Viability Assessment in the BioMAP Diversity Plus: 3C Assay (AID 2283023).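 Note: fitted both ways against DMSO so a hit may be signal rise or drop.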 The settings on record: primary human endothelial cells (HUVEC). An outline of the steps: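 Overt cytotoxicity is gauged in parallel confluent HUVEC cultures by SRB total-protein staining at the time of biomarker measurement, 24 h after dosing. Gain or loss of signal is fitted versus DMSO.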

A short description of test [6]: BSK_3C_Vis: BioMAP Diversity Plus: 3C Assay for Morphology Visualization (AID 2283025).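 Note: fitted both ways so gain or loss versus DMSO counts.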 The conditions noted are these: primary human endothelial cells (HUVEC). A digest of the protocol: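 HUVEC, 3C system; light microscopy of morphology at 24 h post-dose. Bidirectional fit vs DMSO baseline. Secondary readout, background-control function.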
A short description of test [7]: BSK_4H_SRB: Viability Assessment in the BioMAP Diversity Plus: 4H Assay (AID 2283027).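 For AC50: curves fitted both ways versus DMSO so AC50 may be loss or gain.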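 Note: cells exposed to compound for 24 h before staining.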 The conditions noted are these: primary human endothelial cells (HUVEC). An outline of the steps:
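Cytotoxicity read-out in primary human endothelial cells: after 24 h compound exposure, cells were TCA-fixed (10%), stained with 0.1% SRB and absorbance taken at 560 nm. Values fitted in both directions relative to DMSO.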

A short description of test [8]: BSK_BE3C_SRB: Viability Assessment in the BioMAP Diversity Plus: BE3C Assay (AID 2283028).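 For AC50: fitted both ways so AC50 may mark signal gain or loss versus DMSO.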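 Note: measured 24 h after chemical dosing.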 The conditions noted are these: primary human bronchial epithelial cells. A digest of the protocol: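 SRB total-protein staining (0.1%, after TCA fixation) of chemically dosed human bronchial epithelial primary cells at 24 h; DMSO serves as the negative control for bidirectional curve fitting.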

Read-out in test [9]: Matrix Metallopeptidase 1 (MMP1), MMP1 (gene 4312)
As to the kind of experiment: BSK_BE3C_MMP1: BioMAP Diversity Plus: BE3C Assay for Matrix Metallopeptidase 1 (MMP1) Biomarker Activity (AID 2283024). The settings on record: primary human bronchial epithelial cells; actives raise or lower the signal. A digest of the protocol: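 ELISA read-out of MMP1 in human lung bronchial epithelial primary cultures, 24 h post-dose; bidirectional curve fit vs DMSO baseline, gain or loss of signal scored.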

Read-out in test [10]: Pselectin, SELP (gene 6403)
As to the kind of experiment: BSK_4H_Pselectin: BioMAP Diversity Plus: 4H Assay for Pselectin Biomarker Activity (AID 2283026). The conditions noted are these: primary human endothelial cells (HUVEC); actives raise or lower the signal. An outline of the steps: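 HUVEC, 24 h chemical exposure; P-selectin read by ELISA. Bidirectional curve fit vs DMSO baseline; gain or loss of signal scored.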

Sequence of human Vitamin D Receptor (VDR), VDR (gene 7421) (P11473 whole entry, looked up): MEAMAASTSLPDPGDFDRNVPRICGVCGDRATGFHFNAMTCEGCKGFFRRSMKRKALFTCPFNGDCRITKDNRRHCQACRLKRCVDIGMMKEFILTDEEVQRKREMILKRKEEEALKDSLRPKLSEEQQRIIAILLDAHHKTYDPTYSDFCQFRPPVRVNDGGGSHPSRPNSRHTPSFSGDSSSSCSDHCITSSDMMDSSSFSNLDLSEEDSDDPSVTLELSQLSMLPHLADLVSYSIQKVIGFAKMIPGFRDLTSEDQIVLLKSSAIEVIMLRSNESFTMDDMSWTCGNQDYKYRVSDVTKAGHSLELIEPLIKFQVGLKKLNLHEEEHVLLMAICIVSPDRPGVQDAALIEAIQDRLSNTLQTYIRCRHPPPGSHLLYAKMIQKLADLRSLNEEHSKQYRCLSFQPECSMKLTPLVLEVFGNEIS

Turning to `C=CCC1=C(C)[C@@H](OC(=O)[C@@H]2[C@@H](C=C(C)C)C2(C)C)CC1=O`, the AC50 – broadly, the concentration giving half of the maximal activity seen – in test [1] was 34.4 µM (active); in [2] it was 35.4 µM (active); in [5] it was 25.8 µM (active); in test [6] it was 13.7 µM (active); in [7], 30.2 µM (active); in [8], 18.8 µM (active). For the same molecule, the result in [3] and in test [4] was inactive.
`CCOP(=S)(OCC)SCn1c(=O)oc2cc(Cl)ccc21`: the outcome in [1], in test [2], in test [3] and in [7] was inactive. Moreover, the AC50 in test [5] is 30.2 µM (active); in test [6], 39 µM (active).
Take `CCNc1nc(Cl)nc(NC(C)C)n1`: the outcome in test [1], in [2], in [3], in test [4], in test [5] and in test [6] was inactive. The result in test [7] was inactive.
`CC1COC(Cn2cncn2)(c2ccc(Oc3ccc(Cl)cc3)cc2Cl)O1` (centres undefined): the half-maximal activity concentration (AC50) in [1] is 30.3 µM (active); in test [2] it was 28.6 µM (active); in test [3], 33.4 µM (active); in [5], 20.8 µM (active); in [6], 37.2 µM (active); in [7], 26.9 µM (active). Also, the molecule was called inactive in test [4].
With `CC(C)C1(C)N=C(c2nc3ccccc3cc2C(=O)O)NC1=O` (centres undefined), the result in [1], in test [2], in [3], in test [5], in test [9] and in [6] was inactive. Also, the result in test [7] and in [8] was inactive.
Take `CC(Oc1ccc(Cl)cc1Cl)C(=O)O` (centres undefined): the outcome in [1], in test [2], in [3], in [5], in test [6] and in [10] was inactive. In [7], the outcome was inactive.
As to `N#Cc1cc(Br)c(O)c(Br)c1`, the AC50 in [1] was 28 µM (active); in [5], 20 µM (active); in [7], 19 µM (active). Further, the outcome in [2], in test [3], in test [6] and in test [8] was inactive.
`CS/C(C)=N/OC(=O)N(C)SN(C)C(=O)O/N=C(\C)SC`: the half-maximal activity concentration (AC50) in test [1] was 15.8 µM (active); in [2], 29.7 µM (active); in test [3], 35.1 µM (active); in test [5] it was 26.5 µM (active); in test [6], 11.9 µM (active); in test [7] it was 29.6 µM (active).
Regarding `N#CC(CCc1ccc(Cl)cc1)(Cn1cncn1)c1ccccc1` (centres undefined), the outcome in test [1], in [2], in test [3] and in [7] was inactive. For the same molecule, the AC50 in [5] was 20 µM (active); in [6], 39 µM (active).
Turning to `Fc1ccc(Oc2ccnc3cc(Cl)cc(Cl)c23)cc1`, the AC50 was 25.1 µM (active) in test [1]; 31.5 µM (active) in test [2]; 31.2 µM (active) in [3]; 22.9 µM (active) in [5]; 29.4 µM (active) in [6]; 23 µM (active) in test [10]. Besides, the AC50 in [7] is 30.8 µM (active).
Regarding `COc1ccc(C(c2ccc(OC)cc2)C(Cl)(Cl)Cl)cc1`, the half-maximal activity concentration (AC50) in [1] was 25.8 µM (active); in test [2], 24.9 µM (active); in [5], 20.1 µM (active); in [6], 15.2 µM (active); in test [7], 26.9 µM (active); in test [8] it was 19.4 µM (active). The outcome in test [3] and in test [4] was inactive.
For `CNC(=O)ON=CC(C)(C)SC`, the outcome in test [1], in test [2], in test [3], in [5], in test [6] and in [7] was inactive.
As to `Cc1cc(Cl)ccc1OCC(=O)O`, the result in test [1], in test [2], in test [3], in test [5], in test [6] and in test [10] was inactive. In [7], the outcome was inactive.
On to `CC(C)Oc1cc(-n2nc(C(C)(C)C)oc2=O)c(Cl)cc1Cl`, for which the AC50 in [1] was 29.7 µM (active); in [2] it was 29 µM (active); in test [5], 28.8 µM (active); in test [6] it was 13.2 µM (active); in [7] it was 30.3 µM (active); in test [8] it was 20 µM (active). Moreover, the result in test [3] and in test [4] was inactive.
Consider `CCOc1cc(Oc2ccc(C(F)(F)F)cc2Cl)ccc1[N+](=O)[O-]`, for which the AC50 in test [1] was 3.32 µM (active); in [5], 14.1 µM (active). Also, the outcome in [2], in [3], in test [6] and in test [7] was inactive.
